Unmarked numbers belong to inactive results. The rule behind the calls is not given here.
biological target: VTCN1, Q7Z7D3
Sequence (Q7Z7D3 whole entry): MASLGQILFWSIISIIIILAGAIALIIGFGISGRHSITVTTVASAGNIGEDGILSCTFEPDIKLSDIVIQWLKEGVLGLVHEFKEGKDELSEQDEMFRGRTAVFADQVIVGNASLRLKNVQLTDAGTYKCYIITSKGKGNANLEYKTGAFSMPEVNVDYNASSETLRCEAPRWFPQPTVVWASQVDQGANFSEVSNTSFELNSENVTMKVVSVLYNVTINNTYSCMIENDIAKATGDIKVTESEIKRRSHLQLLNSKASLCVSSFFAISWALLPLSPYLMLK

Binder	binding in a display sort
design_609_7ee6ce64-4629-41e8-bcb4-ba0da017284d_1938_dldesign_0_cycle1_af2pred (protein) EEELKKLIEEHMEKLAKEAEKADPEVGKEVKEALKKAKKLNVGEAISLFLSTGARAAKEIGKKDPEKGKKVKEIVDKALDEIFSK	not found
design_609_7ee6ce64-4629-41e8-bcb4-ba0da017284d_1584_dldesign_0_cycle1_af2pred (protein) MNVEEAKKEAKEIRDETIAKMKAAKTPEEVAAVAHEGLQKLAEGAYKFKSNKEAEKIYEEARKEVIDAAREIAAALEAAA	not found
design_609_7ee6ce64-4629-41e8-bcb4-ba0da017284d_1135_dldesign_0_cycle1_af2pred (protein) SAALEHLVESLIENSTKAAEEGTPEVAKLLNAAAAAAKAGDLETALKLADQALALSPPNINVTLARSDARNALELAKK	not found
design_609_7ee6ce64-4629-41e8-bcb4-ba0da017284d_1733_dldesign_0_cycle1_af2pred (protein) SEKDKAIMEATFHANGALNLADVGGDKKEIEKEAKLAKEHAEKAAKLSSKEEGAKILEYVEKKVKEVEEKLKKL	not found
design_609_7ee6ce64-4629-41e8-bcb4-ba0da017284d_985_dldesign_0_cycle1_af2pred (protein) SEEVLELGEREAERLKEAGASNRSIGLVLFLAEEAAEGNLEAAEGIFRAARREAEREKEKNPEVGELLEEALERLRKAAE	not found
design_609_7ee6ce64-4629-41e8-bcb4-ba0da017284d_1161_dldesign_0_cycle1_af2pred (protein) GSEEARKLQEEFGEALRRFTAAGRRLVETGREVGERTGDPEIEERARRVAEEGNRRRLEALDAGDVEAILAVADELERATEELL	not found
design_609_7ee6ce64-4629-41e8-bcb4-ba0da017284d_1401_dldesign_0_cycle1_af2pred (protein) ALAALLEGLAKAAVIVARGIRRAARYAGDPRKAGFAFIVAGEQAFLVGRADPNPVAAAVLWLTGVLLIAIGLAIEAS	not found
design_609_7ee6ce64-4629-41e8-bcb4-ba0da017284d_1728_dldesign_0_cycle1_af2pred (protein) EAEKQALADAAKAAEKAAKAAKESPEKGAKAAKELAKAYPEVAKAANAAARYIEELGEEGVDAAEEILKHAIKTLKAKAAAL	not found
design_609_7ee6ce64-4629-41e8-bcb4-ba0da017284d_1105_dldesign_0_cycle1_af2pred (protein) DALKEAAEIAAKARELAAELDYLAKKSSPELGKKYAAYAERLRKAVRETRETGVEGAEKTRKELEEVEKEVKEL	not found
design_609_7ee6ce64-4629-41e8-bcb4-ba0da017284d_962_dldesign_0_cycle1_af2pred (protein) AEAEVKAAIEELKAESEKIVEEAKKEMEKHKEDPKKVEEIRKEALKKIRELAKEVAEKTGDWKGASAVVHEAYEKLNEAYKEAIEKAK	not found
design_609_7ee6ce64-4629-41e8-bcb4-ba0da017284d_1936_dldesign_0_cycle1_af2pred (protein) SASEKTKEYLKKNDELGKKAAELSLKDEEKGLALAEKDVYIAIKASAILYKKGDEKALEHAKKFKEVAFKMLDE	not found
design_609_7ee6ce64-4629-41e8-bcb4-ba0da017284d_1771_dldesign_0_cycle1_af2pred (protein) KKEEALNYASEMRAYLIGAAAASKLPQAPQLEAEAREKAEKVGELLSPEVAKKIKELTEQAIAGTPEERKALAREIAELVKKAVEE	not found
design_609_7ee6ce64-4629-41e8-bcb4-ba0da017284d_2027_dldesign_0_cycle1_af2pred (protein) MTPEELLAKIKELAKKAKEAKDEKEAKKYLEEAKAAAAELKANGTPETAKQASAAVAEAYENYAEAVFKIK	not found
design_609_7ee6ce64-4629-41e8-bcb4-ba0da017284d_1108_dldesign_0_cycle1_af2pred (protein) MQEAIDYVKKKGSELIDKLVDDLAAGEEKDDPKIAKEVLEKLEELEKEAKKLSEEAAEEAKKAIETAKRIASNA	not found
design_609_7ee6ce64-4629-41e8-bcb4-ba0da017284d_914_dldesign_0_cycle1_af2pred (protein) AEAEELVEKAEERYKKLKERAEKAIKEGNKNELLAVSEAAKHAAEQAEKLAPKTGEKGKEVAKKFKELSKKAEETAKK	not found
design_609_7ee6ce64-4629-41e8-bcb4-ba0da017284d_1721_dldesign_0_cycle1_af2pred (protein) SKLEEDKKKAEELKKEAEKLAEEAAKTTPEEAKKLRKELREKAKKVAEEVSPEIAKKVAEIAHEAQQKIAEAMQEIKK	not found
design_609_7ee6ce64-4629-41e8-bcb4-ba0da017284d_1016_dldesign_0_cycle1_af2pred (protein) AAADAKAKFDVAFLAAELRASARAAAKANPAAAPAVVDAAAERLRAAGAAGTPEAAAYADAAIARERAWAAAAAAA	not found
design_609_7ee6ce64-4629-41e8-bcb4-ba0da017284d_1405_dldesign_0_cycle1_af2pred (protein) DLKKKIEAEAGKSYAEGVAESAAKIIAEIDPEIAPEYAEKVKKELTALAEKLADKSLETVYKEAKAIAKKVIEEAKKKK	not found
design_609_7ee6ce64-4629-41e8-bcb4-ba0da017284d_2006_dldesign_0_cycle1_af2pred (protein) EKLLGEGYADIIVDNTKSVIAADPSKAEEYVETNKAKGLARAEKIKDTEAGKVLKEKVEKEAEKLLAEAKKAKAAAEAAA	not found

Binder	binding in a display sort
design_609_7ee6ce64-4629-41e8-bcb4-ba0da017284d_1780_dldesign_0_cycle1_af2pred (protein) MEQAELRREMVRLVREAGRILEEKAPEYPEAKEAIELLRKAVFLAGDKEKAPEALELLKKAAEIAKEIDPEAAELIKEALELAKKWKE	not found
design_609_7ee6ce64-4629-41e8-bcb4-ba0da017284d_1630_dldesign_0_cycle1_af2pred (protein) AAGAAAVAAASKARGEALFELAAKAKFGTEEEAKEAEAKRKALTAAAKAVKAAAGTADAAAVATAARAQAEAIL	not found
design_609_7ee6ce64-4629-41e8-bcb4-ba0da017284d_1354_dldesign_0_cycle1_af2pred (protein) AVAAAKAAAAKDAEEVNKLKFEAVDGDAETVEAVMKEVKARREEWLAKAKADPAAKAVYEAAAEGMDKTEKALQSVLDALKKN	not found
design_609_7ee6ce64-4629-41e8-bcb4-ba0da017284d_960_dldesign_0_cycle1_af2pred (protein) DEEAYKKAKERGKKLEEKAKASNAYSAAAYYEAAYESYLQAAKQVRPELAKELKKAAEEAKAKAEEKYAEVAA	not found
design_609_7ee6ce64-4629-41e8-bcb4-ba0da017284d_1185_dldesign_0_cycle1_af2pred (protein) KSEESKKEAEAAAKAAGEAMAKATGDKATADALAKAMLDALKAGDEAAAVAKRNEAAAIALAADPALAMDVLAEGKAAIVYAKK	not found
design_609_7ee6ce64-4629-41e8-bcb4-ba0da017284d_1124_dldesign_0_cycle1_af2pred (protein) MAEAFEFTAEGLRLLAEEKSPEEAEKYNELAEKFEELAERARTGTPEDAKAAREEGNKLVKENSELVFEAKEYKTEKDYEELK	not found
design_609_7ee6ce64-4629-41e8-bcb4-ba0da017284d_1084_dldesign_0_cycle1_af2pred (protein) SEKEKEEVLKEAKEVLEKAKKAAEELGDEEAVKRMERRLKRAEEGNLQDAEAALESGKHALENAKKKLKEKEKAA	not found
design_609_7ee6ce64-4629-41e8-bcb4-ba0da017284d_1964_dldesign_0_cycle1_af2pred (protein) SKESRLRRAKALAEEAIKLLEEGEYAWAAALLRAAAREAERAGNEEAAKLLREAAELAAKSALEGPKYKEEALRLAKEALEILEKE	not found
design_609_7ee6ce64-4629-41e8-bcb4-ba0da017284d_1790_dldesign_0_cycle1_af2pred (protein) NEADKEVEELTKKIKELTKKAKEALEKGNIEEAKKYAEEAMKAIKKAREIAPKASKELQKEASKAAAEAYEVYAEVEFKSK	not found
design_609_7ee6ce64-4629-41e8-bcb4-ba0da017284d_1088_dldesign_0_cycle1_af2pred (protein) NKSKEYSDAMKELVRAAKEAAAAADALGAAKGDPALAQAIKAELEKLVFEAADGDIETAKKLAEEAKKLKEAAEKALA	not found
design_609_7ee6ce64-4629-41e8-bcb4-ba0da017284d_1726_dldesign_0_cycle1_af2pred (protein) AAAEEIAKAKAVYDKRKAKAQEYEKKGDYKGAANEYDIAAAQLGMAAAGLSPEAAAVAKALAEEAKKLAEEAEKKLAE	not found
design_609_7ee6ce64-4629-41e8-bcb4-ba0da017284d_900_dldesign_0_cycle1_af2pred (protein) GKEMVDKYSKERKKIAEAAKLAKEGKENPETFEKKAEEALKIAEEAAKEGDEGIKFQAENLKAYIEKLRKEK	not found
design_609_7ee6ce64-4629-41e8-bcb4-ba0da017284d_1448_dldesign_0_cycle1_af2pred (protein) AEEEARKERLEAAKKELNELRLKAADSGDAEKALEYAKQAEAVAEKAGIPEDGEKAARVIRSIAEALKKN	not found
design_609_7ee6ce64-4629-41e8-bcb4-ba0da017284d_862_dldesign_0_cycle1_af2pred (protein) MEVAKLAHEALEAAAEGEAVAKNDPEKREKLRELARKAREAAKKGDVEEAKKLAKEVKKLAKALEKEKKEKEK	not found
design_609_7ee6ce64-4629-41e8-bcb4-ba0da017284d_1351_dldesign_0_cycle1_af2pred (protein) AAAAAAEAARAAAAAAAVAAAAEAKTAEVAKADPSAAPYYADAAGIVVDSAAAALAAAPGAEAAAIAARGVRTINRLAESTIEAIKRR	not found
design_609_7ee6ce64-4629-41e8-bcb4-ba0da017284d_1000_dldesign_0_cycle1_af2pred (protein) GKAIEAQKLVADAFAKYRKGKANPETYEEDKAEARELLREALELDFESAKETAKFLAELAKWQNPEAGKEFAALVEEVIAEVA	not found
design_609_7ee6ce64-4629-41e8-bcb4-ba0da017284d_1121_dldesign_0_cycle1_af2pred (protein) SKEEAIKNIRELRRELREVAEEAMKEVSEEDAKKVRELASKASGKLAEERGLAVSKPELAEEALKNAKEIAEKAIEEVKKIAEKAKK	not found
design_609_7ee6ce64-4629-41e8-bcb4-ba0da017284d_1996_dldesign_0_cycle1_af2pred (protein) AAAATAHEAIQTSTEAAEKLKKGKTEEDKELGKEIEEKRKELSRRAAEAQKEGPEAAKKAVAELAKFAEEAKKIAEEREKKRK	not found
design_609_7ee6ce64-4629-41e8-bcb4-ba0da017284d_1172_dldesign_0_cycle1_af2pred (protein) MEEVEAFKKEAQKKLDEAVEYALSISDIEKSKKVADLMSEMGKHYSEAYKAMESGEKLEEAKKNIEKAEEYYKKAKEIAEEDEKKKKE	not found

Source: article PMC13494018
